Compound activity as filed in PubChem.
Hits are enriched below; roughly 7.6% of the tested compounds scored in any of these assays.
Giardia killer: kills Giardia lamblia; activity change, % at 7.66 µM, hits read low; Giardia lamblia trophozoite viability; AID 540267; hit rate 0.15% among 340,000; in the data active = activity change below about -80%; inconclusive = between about -30% and that limit;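 also: parasites exposed to compound for two days anaerobically before the ATP read; % is scaled to controls: 0 for no effect and ±100 for the full control effect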
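Viability, read as ATP luminescence: trophozoites at 100 cells/well, compound added, 48 hrs anaerobic at 37 deg C, then 15-30 min room-temperature development before reading.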
RORg inh: ROR gamma (mouse) transcription inhibition; P51450; hit rate 5.4% among 310,000; AID 2551; Potency, µM (top dose mostly 53.6 µM), without a hit: top-dose activity change, negative = inhibition, hits mostly inhibitors; Drosophila S2 Gal4-RORgamma UAS-luciferase reporter, 20 h; also: potency is read from the fitted curve at half-maximal effect; % is scaled to controls: 0 for no effect and ±100 for the full control effect; nearly all actives have a fitted effect of over 60% in size
Target sequence (P51450 whole entry, looked up, the tested form may be a part): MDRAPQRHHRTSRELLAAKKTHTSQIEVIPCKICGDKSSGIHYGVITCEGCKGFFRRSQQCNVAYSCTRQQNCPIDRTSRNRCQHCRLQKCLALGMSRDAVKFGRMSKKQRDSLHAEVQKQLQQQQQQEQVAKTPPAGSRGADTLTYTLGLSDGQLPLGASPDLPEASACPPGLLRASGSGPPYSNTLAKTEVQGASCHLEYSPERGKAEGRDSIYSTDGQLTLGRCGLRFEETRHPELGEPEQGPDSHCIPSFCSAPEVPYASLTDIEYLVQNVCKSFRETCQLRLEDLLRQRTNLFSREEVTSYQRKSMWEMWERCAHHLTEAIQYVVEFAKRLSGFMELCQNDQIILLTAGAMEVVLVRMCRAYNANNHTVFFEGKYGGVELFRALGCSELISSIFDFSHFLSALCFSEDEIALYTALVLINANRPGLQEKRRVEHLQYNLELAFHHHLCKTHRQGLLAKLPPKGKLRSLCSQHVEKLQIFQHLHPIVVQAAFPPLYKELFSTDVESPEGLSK
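Stable Schneider cell line, Gal4 DNA-binding domain fused to ROR gamma, UAS-luciferase. Cmpd 1 hr RT → CuSO4 700 uM final → 20 hr RT → luciferase reagent 10 min → luminescence.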
p53 reactivation: restores transcriptional activity of mutant p53 | H1299 p53-A138V BP100-luciferase reporter, luminescence, 24 h | Potency, µM (titrated, usually from 92.2 µM), without a hit: top-dose activity change, positive = activation, most hits filed as activators | hit rate 0.063% among 320,000 | AID 504706; also: potency is read from the fitted curve at half-maximal effect; % of control where 0% means no effect; nearly all actives have a fitted effect of over 45% in size
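p53-null H1299 cells stably carrying temperature-sensitive p53-A138V and a BP100-luciferase reporter were pinned with compounds (4-point, 1:5 series) and held 24 hrs at 37 deg C. Luminescence was read 10 min after detection reagent.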
Gal4-VP16 FLuc: counter-screen for ROR gamma inhibitors: Gal4-VP16 reporter. Drosophila S2 Gal4-VP16 UAS-luciferase, luminescence, 20 h. Potency, µM (highest dose often 53.6 µM), for inactives: at the top dose activity, negative = inhibition, most hits filed as inhibitors. hit rate 3.5% among 310,000;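 also: Gal4-VP16 expression switched on by copper sulfate through the metallothionein promoter; potency is read from the fitted curve at half-maximal effect; % is scaled to controls: 0 for no effect and ±100 for the full control effect; nearly all actives have a fitted effect of over 50% in size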
BRCA1 expr act: increases BRCA1 expression. MCF7-BRCA1-FFLuc reporter, luminescence, 48 h; response scale: scaled: vehicle 0%, 10 µM genistein 100%. Potency, µM (highest dose often 46.1 µM), for the others: at the top dose activation, most hits filed as activators. hit rate 1.1% among 380,000. AID 624202; also: potency is read from the fitted curve at half-maximal effect; nearly all actives have a fitted effect of over 80% in size
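48 h compound treatment of MCF7-BRCA1-FFLuc cells (phenol-red free MEM, 37 °C), then 15 min with luciferase substrate and luminescence imaging.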
ELG1 DNA repair: blocks ELG1-dependent DNA repair in HEK293T cells. Potency, µM (titrated, usually from 46.1 µM), without a hit: at the highest dose activity change, negative = inhibition, hits mostly inhibitors. AID 504467. hit rate 2.3% among 330,000. HEK293T ELG1-luciferase reporter, luminescence, 16 h; DNA damage induced by 5-fluorouridine; also: potency is read from the fitted curve at half-maximal effect; % is scaled to controls: 0 for no effect and ±100 for the full control effect; nearly all actives have a fitted effect of over 55% in size
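Step one: seed 2,000 cells per well. Step two: pin-transfer compound or DMSO alongside 5-fluorouridine. Step three: incubate 16 hr, 37 °C, 5% CO2. Step four: add ONE-Glo, wait 30 min, read luminescence.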
Numbers without * were called inactive; ? = inconclusive; . = not tested or not shown; [ ] = remark or other dose. Unless noted, calls follow the shape of the dose curve; as a rule, active = well fitted curve in the direction sought with a large enough effect; inconclusive = small, poorly fitted or top-dose-only effect, or another doubt; inactive = no such curve, though single readings can be large; an effect the other way counts as inactive or inconclusive.

SMILES | Giardia killer | RORg inh | p53 reactivation | Gal4-VP16 FLuc | BRCA1 expr act | ELG1 DNA repair
O=C(Cc1ccc(S(=O)(=O)N2CCOCC2)s1)N1CCN(S(=O)(=O)c2ccccc2F)CC1 | 16 | . | . | . | -8% | .
Nc1nonc1C(=O)NCCNCc1c(OCc2ccccc2F)ccc2ccccc12 | 4 | 11% | 0% | -10% | -46% | ?
CCOc1cccc(/C=N/NC(=O)c2cc(-c3cccn3C)n[nH]2)c1O | -9 | 2.8µM* | ? | 5µM* | -33% | ?
Cc1sc(NC(=O)CSc2nnc(CCNC(=O)c3cccs3)n2C)nc1-c1ccccc1 | 2 | 12% | -8% | -6% | 0% | 16µM*
CN1CCN(C(=S)C(=O)Nc2ccccc2)CC1 | 4 | 20% | 13% | -5% | 12% | 4%
CCOc1cccc(C(=O)Nc2ccc(NC(=O)c3ccccc3)c(C)c2)c1 | 8 | 18%[1.91 µM] | 3% | 0% | 36% | -22%
COc1ccccc1NC(=O)Nc1nc2ccc(S(N)(=O)=O)cc2s1 | 3 | 6% | 13% | -18% | 4µM* | ?
CC1(C)N=C(c2ccccc2)C(=O)N1 | -2 | -2% | 0% | 0% | 5% | 3%
COc1ccc(-c2cc(C(=O)Nc3c(Cl)cc(Cl)cc3Cl)c3ccccc3n2)cc1OC | 1 | -21% | -1% | -24% | -48% | -5%
CC(C)(C)OC(=O)NCCCC[C@H](NC(=O)c1nc[nH]c1C(=O)NC1CCN(C(=O)OC(C)(C)C)CC1)C(=O)OC(C)(C)C | 0 | 11µM* | -1% | ? | -19% | 16µM*
O=C(Nc1ccc2nc(-c3ccc(Br)o3)[nH]c2c1)c1cccs1 | -21 | ? | 28% | -13% | 10µM* | 9%
O=C(NC(=S)Nc1ccccc1N1CCCCC1)c1ccc(-c2cccc([N+](=O)[O-])c2)o1 | 4 | 0.5µM* | 3% | 2.2µM* | -35% | ?
CC(=O)c1cccc(-c2ccnc3c2CC(C(=O)NCc2ccc(F)c(F)c2)O3)c1 (configuration not stated) | . | . | . | . | 0% | .
CSc1ccccc1C(=O)Nc1ccc2c(c1)CCC2 | 2 | 18% | ? | 20% | 11µM* | ?
O=C(CC1C(=O)CCCC1=O)c1ccccc1 | -6 | 10µM* | ? | ? | 0% | 22%
COCCN1C(=O)c2ccc(C(=O)Nc3nccs3)cc2C1=O | -5 | -33% | -1% | -4% | 16% | -2%
CCCCc1ccc(NC(=S)N2CCN(c3ncccn3)CC2)cc1 | 22 | 4.5µM* | -1% | ? | -16% | ?
CCOC(=O)Cn1c(=O)n(CC2CCCO2)c2nc(-c3ccccc3Cl)nc(C(N)=O)c21 (configuration not stated) | . | . | . | . | 9% | .
Fc1ccc(CNC(=S)NCc2ccccc2)cc1 | ? | 11µM* | 1% | ? | -4% | 4%
CCCCn1cnc2c(cnn2-c2ccc(Cl)cc2)c1=O | 7 | 1% | ? | -8% | 11µM* | ?
COC(=O)c1cc2oc(C)cc2n1CC(=O)Nc1ccc(C)c(C)c1 | 9 | 34% | -4% | 25% | -17% | 1%
COc1ccccc1-c1nc(-c2ccccc2)nc(N2CCN(C)CC2)c1C#N | 0 | 14µM* | -4% | -19% | -4% | 21µM*
O=C(COc1ccccc1Br)NC1CCCC1 | -11 | 10% | ? | 17% | 40% | ?
CCCC(=O)N1CCN(c2ccc(NC(=O)c3cccs3)cc2)CC1 | 0 | 17% | 8% | 0%[10 µM] | 25% | 5%
C/C(CCC(C)C)=N\NC(=S)NCc1ccccc1 | ? | 4µM* | 0% | ? | 19% | -3%
SMILES | Giardia killer | RORg inh | p53 reactivation | Gal4-VP16 FLuc | BRCA1 expr act | ELG1 DNA repair
O=C(NNC(=S)NCc1ccco1)c1ccc(Cl)s1 | 1 | 1.8µM* | 3% | -12% | -10% | -10%
O=C1CN(c2ccc(Cl)cc2)C2(CCCCC2)S1 | 8 | ? | -5% | 2% | -23% | 0%
CC(C)(C)c1ccc(NC(=O)Nc2ccc(F)cc2)cc1 | 2 | 59% | 10% | -18% | ? | ?
CN(CCCn1c(=S)[nH]c2ncccc2c1=O)Cc1ccccc1 | 2 | -41% | -3% | -11% | 4% | -4%
CC(C)(C)c1ccc(C(=O)CC(=O)c2cc(Cl)ccc2O)cc1 | 9 | 11µM* | ? | ? | -65% | 1%
Cc1cccc(NCc2n[nH]c(=S)n2-c2ccccc2)c1 | -6 | 10µM* | 6% | -18% | -9% | -1%
O=C(NNS(=O)(=O)c1cc(Cl)c(Cl)cc1Cl)c1cccnc1 | 8 | 1% | 7% | 1% | -26% | 4%
COc1cc2c(cc1OC)C(c1ccccc1)N(C(=O)CCl)CC2 (configuration not stated) | -3 | 25µM* | -10% | ? | -93% | ?
O=C(NC(=S)N1CCCC1)c1ccc(Cl)cc1Cl | 11 | 0.89µM* | 3% | 1.4µM* | -10% | 1%
CCn1c(C2CCN(Cc3ccccc3)CC2)n[nH]c1=S | 36 | -29% | -2% | -3% | 0% | 0%
O=C(NC(=S)NCC1CCCO1)c1ccc([N+](=O)[O-])cc1 (configuration not stated) | -18 | 13µM* | 20% | -93% | -1% | 26%
O=C(CCSCCC(=O)NN=Cc1ccccc1O)NN=Cc1ccccc1O | -9 | . | . | . | -33% | .
COc1ccc(C(=O)N2N=C(c3cccc(OC)c3)CC2(O)C(F)(F)F)cc1 (configuration not stated) | 0 | 11µM* | -11% | -68% | -39% | ?
CC(C)c1ccc(N=C2NN=C(c3cccs3)CS2)cc1 | 3 | 13µM* | ? | ? | ? | ?
C/C(=N\O)c1ccc2c3c([nH]c2c1)CCCC3 | 5 | 43% | ? | -17% | 10µM* | ?
Cc1nc2cc(NC(=O)Nc3cccc([N+](=O)[O-])c3)ccc2n1C | -19 | -38% | 0% | -2% | 67% | ?
O=C(CCN1CCOCC1)Nc1ccc(Cl)cc1 | 6 | -1% | . | 4% | 7% | 3%
Cc1ccc(N(C)S(=O)(=O)c2cccc(C(=O)Nc3nnc(C4CC4)s3)c2)cc1 | -4 | 11µM* | 15% | -8% | -3% | ?
O=C(NCCCN1CCOCC1)c1cc(S(=O)(=O)N2CCN(c3ccccc3)CC2)ccc1Cl | 6 | . | 13% | . | -2% | 2%
C=CC[C@@H](CC(=O)N(CCO)Cc1ccccc1)C(=O)N[C@@H](C)COC(=O)[C@@H](CC=C)Cc1ccc(F)cc1 | 6 | . | -3% | . | -27% | 18µM*
